Lassa entry inh: blocks Lassa virus binding to or entry into cells. Lassa virus pseudotype entry inhibition, cell reporter. Potency, µM (highest dose often 37.9 µM), without a hit: at the highest dose activity change, negative = inhibition, usual class: inhibitors. 1.2% of 300,000 active; calls by dose curve; tested in HEK293 cells; note: potency is the fitted concentration of half-maximal effect; % is set by controls: 0 for no effect and ±100 for the full control effect; nearly all actives have a fitted effect of over 50% in size
FMDV antiviral: blocks foot and mouth disease virus. FMDV antiviral cell-based qHTS. Potency, µM (series often up to 57.9 µM), without a hit: top-dose activity change, negative = inhibition, most hits filed as inhibitors. 1.2% of 410,000 active; calls by dose curve; tested in HEK293T cells; note: read-out not given here; potency is the fitted concentration of half-maximal effect; % is set by controls: 0 for no effect and ±100 for the full control effect; nearly all actives have a fitted effect of over 45% in size
SARS PLP yeast: inhibitors of SARS-CoV papain-like protease in yeast | Potency, µM (series often up to 32.9 µM), for inactives: top-dose activity, positive = growth rescue, most hits filed as activators | AID 485353 | S. cerevisiae expressing SARS-CoV PLpro, growth rescue | 0.19% of 330,000 active; calls by dose curve; note: potency is the fitted concentration of half-maximal effect; 0% is about no effect; nearly all actives have a fitted effect of over 55% in size
HCV inh: HCV inhibition; Huh7.5.1 HCVcc-Cre infection, luciferase reporter, 44 h; Potency, µM (top dose mostly 41.8 µM), inactives show top-dose activity change, negative = inhibition, actives largely listed as inhibitors; 3.4% of 340,000 active; active = well fitted inhibition curve with a large enough effect; inconclusive = small, poorly fitted or top-dose-only effect, or another doubt; inactive = no such curve, though single readings can be large or run the other way; note: potency is the fitted concentration of half-maximal effect; % is set by controls: 0 for no effect and ±100 for the full control effect
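After 44 h co-culture of compound, cells and HCVcc-Cre (~0.5 moi), substrate is added for 15 min at room temperature and luciferase measured over 15 sec. Cells were seeded at 1,000/well and pre-cultured 4 h.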
Marburg entry inh: blocks Marburg virus binding to or entry into cells | Marburg virus pseudotyped entry inhibition, cell reporter | Potency, µM (series often up to 37.8 µM), inactives show at the top dose activity change, negative = inhibition, most hits filed as inhibitors | 1.8% of 300,000 active | AID 540276; calls by dose curve; tested in HEK293 cells; note: potency is the fitted concentration of half-maximal effect; % is set by controls: 0 for no effect and ±100 for the full control effect
HCMV antiviral: blocks human cytomegalovirus replication. activity change, negative = inhibition, % at 57.5 µM. HFF cells, HCMV-luciferase reporter, 72 h; hits give low values. 4.5% of 410,000 active; in the data active = activity change below about -60%; inconclusive = no clear call, values can overlap the other calls; inactive = above about -39%; note: % is set by controls: 0 for no effect and ±100 for the full control effect
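HFF cells seeded 16 h at 37C, treated with compounds, infected with luciferase-reporter HCMV at MOI 1 PFU/cell; luciferase read at 72 h post infection, normalized to buffer-only and Salinomycin controls.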
* marks the source's active call; other numbers are inactive results; ? = inconclusive; . = no result given; [ ] = another dose, or the depositor's remark. Rows were chosen to be rich in hits. Some 8% of all compounds tested hit in one or more screens of this group.

SMILES | Lassa entry inh | FMDV antiviral | SARS PLP yeast | HCV inh | Marburg entry inh | HCMV antiviral
CCN(CC)CCOC(=O)c1ccc(Cl)cc1 | 4% | -8% | 13% | 14% | -3%[46.1 µM] | -16
Fc1ccc(Nc2nnc(-c3ccncc3)s2)cc1Cl | . | 44% | . | . | . | 7
CCOC(=O)c1ccc(NC(=O)CN2C(=O)COc3ccc(Cl)cc32)cc1 | -27%[46.1 µM] | -10% | . | . | 9%[46.1 µM] | 3
CCC1CCCCN1c1ccc([N+](=O)[O-])cc1/C=N/NC(=O)Cn1c2ccccc2c(=O)c2ccccc21 (centres undefined) | -4% | -18% | 2% | ? | 0.89µM* | -13
C(=N\Nc1nc2ccccc2[nH]1)/c1ccccn1 | . | 10µM* | 15% | -2% | . | -100*
CC(=O)[C@@]1(O)CC[C@H]2[C@@H]3C[C@H](C)C4=CC(=O)CC[C@]4(C)[C@H]3CC[C@@]21C | ? | 28µM* | -37% | ? | -27% | ?
CN1C(=O)N(C)c2ccc(C=O)c3cccc1c23 | ? | -9% | -1% | -11% | ? | -21
O=C(NCCc1ccccc1)C(=O)NCC(c1cccnc1)N1CCN(c2ccc(F)cc2)CC1 (centres undefined) | ? | ? | . | . | . | -24
CC(C)(C)c1ccc(OCCC(=O)Nc2cccc(S(=O)(=O)NC3=NCCCCC3)c2)cc1 | 10µM* | ? | -2% | 14µM* | ? | -60*
CCOC(=O)c1sc(NC(=O)Nc2ccccc2)cc1C | 14µM* | 38% | -14% | ? | 16µM* | -24
O=C(CSc1nnc(NC2CCCCC2)s1)Nc1ccc2c(c1)C(=O)c1ccccc1C2=O | . | 22% | 1% | 10µM* | . | 106
COc1ccc(Br)cc1-c1nc(CCl)cs1 | . | -4% | -1% | 10µM* | . | ?
Cc1ccc(S(=O)(=O)N(C)C)cc1NC(=O)C(C)N(C)CCOc1ccc(Cl)cc1 (centres undefined) | ? | ? | 0% | 10µM* | ? | -78*

Bioassay records: PubChem BioAssay, National Center for Advancing Translational Sciences (NCATS)
